In all, about 360,000 compounds went through this assay and about 7,500 (2.1%) were called active. Entries that show only a call come without a potency. About 20% were inconclusive and are not listed. Calls come from the whole dose curve; as a rule, active = well fitted inhibition curve with a large enough effect; inconclusive = small, poorly fitted or top-dose-only effect, or effect the other way; inactive = flat fitted curve, though single readings scatter. This excerpt belongs to a sample that is enriched for actives.
Potency is the fitted concentration of half-maximal effect.

The test can be described thus: Nrf2 qHTS screen for inhibitors. Note: nearly all actives have a fitted effect of over 60% in size. Particulars: A549 ARE-Fluc reporter, luciferase luminescence, 18-24 h; series mostly up to 46 µM. The gist of the method:
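Cells were seeded and rested 2 h, then exposed to compounds for 18-24 h. CellTiter-Fluor was read first as a viability measure. BugLite was added 15 min before the final luminescent read of ARE-luciferase activity in A549 cells.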
For `C=CCn1c(C)cc(C2=NNC(=NCC)SC2)c1C`, the Potency was 16.4 µM (active). The same measure, in the same setting: under `CN(C)c1ccc(C2N(C)C(=O)c3ccccc3N2C)cc1` (configuration not stated) stands “inactive”; under `CC(C)(C)OC(=O)N(Cc1ccccc1)Cc1ccc(OCc2cccc(NC(=O)c3ccccc3)c2)cc1`, “inactive”; under `COc1ccc(C(=O)COC(=O)c2ccc([N+](=O)[O-])s2)cc1OC`, “inactive”. Same read-out and setting: the value for `Cc1ccc(-c2cc(C(=O)Oc3ccccc3Cl)no2)cc1C` was “inactive”; that for `Cc1oc2ncnc(N3CCCCC3)c2c1C(=O)N1CCN(c2cccc(Cl)c2)CC1` was “inactive”; that for `COc1ccc2[nH]c(=S)cc(C)c2c1` was “inactive”. The same measure, in the same setting: the value for `CCCCN(C(=O)CSCc1ccc(C)cc1)c1c(N)n(Cc2ccccc2)c(=O)[nH]c1=O` was “inactive”; that for `CCC(CC)COC(=O)C1=C(C)NC(=O)NC1c1ccc([N+](=O)[O-])cc1` (configuration not stated) was 25.9 µM (active); that for `C=CCn1c(=N)n(CC(O)COc2ccc(OC)cc2)c2ccccc21` (configuration not stated) was “inactive”.

In the case of `N#Cc1ccc(C(=O)Nc2nc(-c3cccs3)c(C(=O)C(F)(F)F)s2)cc1`, the Potency was 5.17 µM (active).

As for `Cc1ccccc1NC(=O)c1ccccc1NS(=O)(=O)c1cccc2cccnc12`, the Potency result is “inactive”. Same read-out and setting: under `C=CCC[C@@H](Cc1ccc(F)cc1)C(=O)O[C@H](CNC(=O)[C@H](CC=C)CC(=O)N(CCO)Cc1ccccc1)c1ccccc1` stands 18.4 µM (active); under `C=CCNc1scc(-c2ccccc2)[n+]1CC=C`, “inactive”. As for `CC(=O)OC1=C(C(C)=O)N(Cc2ccccc2)S(=O)(=O)c2ccccc21`, the Potency entry is “inactive”. For the compound `O=C(C1CCCN(S(=O)(=O)c2cccc3nonc23)C1)N1CCN(c2ccccc2F)CC1` (configuration not stated), the Potency entry was “inactive”.

For `CC(=O)c1c(C)[nH]c(C(=O)OCC(=O)Nc2c(C)cccc2C)c1C`, the Potency was 13 µM (active).

Regarding `CCCCN1CC(COc2ccccc2)Oc2cccc(F)c2S1(=O)=O` (configuration not stated), the Potency result was “inactive”. On the same count and under the same terms, the value for `C=CC[C@@H](CC(=O)N[C@H](CO)Cc1ccccc1)C(=O)N[C@H](C)COC(=O)[C@@H](CC=C)Cc1ccc(F)cc1` was “inactive”. Same read-out and setting: under `O=[N+]([O-])c1ccc(COc2ccccc2CN2CCOCC2)cc1` stands “inactive”; under `COc1ccc(CNC(=O)CS(=O)Cc2nc(-c3cccc(C)c3)oc2C)cc1` (configuration not stated), “inactive”.

Regarding `CC(Sc1oc(-c2ccco2)nc1S(=O)(=O)c1ccc(Br)cc1)c1ccccc1` (configuration not stated), the activity change, negative = inhibition was 8.26% [at 9.27 µM] (inactive).

On to `COc1ccc(C2=Nn3c(nnc3-c3ccccc3OC)SC2)cc1OC1CCCC1`, for which the Potency is 16.4 µM (active). Still for that read-out and setting: under `Cc1cccc(NC(=O)c2cccnc2Cl)n1` stands “inactive”; under `CCN(CC)c1nc(C#N)nc(OC)n1`, “inactive”.

On to `CC1CCN(C(=O)c2cccc(S(=O)(=O)N3CCCc4ccccc43)c2)CC1`, for which the Potency result was “inactive”. Same read-out and setting: under `Cc1cc(C)cc(NS(=O)(=O)c2ccc(Oc3ncc(C(F)(F)F)cc3Cl)cc2)c1` stands 4.11 µM (active); under `Cc1ccc(Cn2cc(CCC(=O)NCc3ccc(OC(C)C)cc3)c3ccccc32)cc1`, “inactive”; under `O=C(Nc1cc(S(=O)(=O)N2CCCCC2)ccc1Cl)C1COc2ccccc2O1` (configuration not stated), “inactive”.

`COc1ccc(CC2c3cc(OC)c(OC)cc3CC[N+]2(C)CCC(=O)OCCCCCOC(=O)CC[N+]2(C)CCc3cc(OC)c(OC)cc3C2Cc2ccc(OC)c(OC)c2)cc1OC` (configuration not stated): the Potency result is “inactive”. The same measure, in the same setting: the value for `COC(=O)CN1C(=O)CSc2ccc(S(=O)(=O)Nc3cc(C)ccc3C)cc21` was “inactive”; that for `CC(C)C(NS(=O)(=O)c1cccs1)C(=O)Nc1nc(C(C)(C)C)cs1` (configuration not stated) was 18.4 µM (active); that for `CC(=O)Nc1ccc(NC(=O)C2CCCN(S(=O)(=O)c3ccc4c(c3)CCCC(=O)N4)C2)cc1` (configuration not stated) was “inactive”.

Turning to `COc1ccc(-n2c(SC)nc3sc4c(c3c2=O)CCN(C(C)=O)C4)cc1`, the activity change, negative = inhibition is 1.06% [at 9.27 µM] (inactive). Turning to `COc1ccc(CCNC(=O)CCCCn2c(=O)c3ccccc3n(Cc3ccccc3)c2=O)cc1OC`, the Potency result is “inactive”. In the case of `CC(=O)N1c2ccc(S(=O)(=O)N3CCC(C(=O)N4CCN(c5ccccc5)CC4)CC3)cc2CC1C` (configuration not stated), the Potency entry was “inactive”. Still for that read-out and setting: the value for `Cc1ccc(S(=O)(=O)N2CCN(C(=O)Cn3c(=O)cnc4ccccc43)CC2)c(C)c1` was “inactive”; that for `Cc1nn(Cc2ccccc2)c2c1C(c1ccccc1)C(C#N)=C(N)O2` (configuration not stated) was “inactive”.

For `Oc1ccc(Br)cc1C1C=C(c2ccc3c(c2)OCO3)NC(c2ccc(Cl)cc2)N1` (configuration not stated), the Potency result was “inactive”. Take `Cc1cccc(CSc2nnc(Cn3c(=O)sc4ccccc43)n2C)c1`: the Potency entry is “inactive”. On the same count and under the same terms, the value for `O=C(c1c(F)cccc1F)N1CCN(S(=O)(=O)c2ccc3c(c2)OCCO3)CC1` was “inactive”; that for `Cc1ccc(C)c(N2CCN(C(=O)CN3C(=O)COc4ccc(S(=O)(=O)N5CCCCCC5)cc43)CC2)c1` was “inactive”. Still for that read-out and setting: the value for `CCOc1ccc(C(=O)c2cn(Cc3ccccc3OC)c3ccc(F)cc3c2=O)cc1` was “inactive”; that for `COc1ccc(C2(c3ccc(OC)cc3)NC(=O)N(CC(=O)Nc3cc(C)on3)C2=O)cc1` was “inactive”; that for `O=C(CCn1c(=O)[nH]c2ccccc2c1=O)NCCCN1CCN(c2cccc(Cl)c2)CC1` was “inactive”. On the same count and under the same terms, the value for `CCOc1ccc(C2C(C(=O)Nc3ccc(Cl)cc3)=C(C)Nc3nc(C(F)(F)F)nn32)cc1` (configuration not stated) was “inactive”.

As to `COc1ccc(NC(=O)COC(=O)CNC(=O)C2CCCCC2)cc1`, the Potency result is “inactive”. For `COc1ccccc1NC(=O)C(=O)c1cc(C)n(-c2ccccc2F)c1C`, the Potency result is “inactive”.

Turning to `Cc1ccc(C(=O)CC2(O)C(=O)N(CCc3ccccc3)c3ccc(Br)cc32)cc1` (configuration not stated), the Potency entry was “inactive”.

For `Cc1ccc(NS(=O)(=O)c2cccs2)cc1S(=O)(=O)N1CCCCCC1`, the Potency is 7.31 µM (active).

In the case of `CCC1(C)Cc2c(sc3nc4n(c(=O)c23)CCCS4)CO1` (configuration not stated), the Potency result was “inactive”. Still for that read-out and setting: the value for `Cc1ccc(NC(=O)CN(C)C(=O)c2cccc(S(=O)(=O)N3CCCC3)c2)cc1` was “inactive”. The same measure, in the same setting: under `Cc1cccc(NC(=O)c2nnn(CC(=O)Nc3ccc(C(C)C)cc3)c2N)c1C` stands “inactive”; under `Cc1nn(Cc2ccc(F)cc2)c(C)c1NC(=O)c1cc(CC(C)C)on1`, 20.6 µM (active). The same measure, in the same setting: under `O=S(=O)(c1ccc(SCc2ccc(Br)cc2)nc1)N1CCOCC1` stands “inactive”; under `CCOC(=O)C1=C(CN2CCc3ccccc32)NC(=O)NC1c1cccc([N+](=O)[O-])c1` (configuration not stated), “inactive”. `CCCOC(=O)c1cc2ccccc2oc1=O`: the Potency result is “inactive”.

Turning to `CCN(CC)CCn1c(N)c(S(=O)(=O)c2ccccc2)c2nc3ccccc3nc21`, the Potency result is “inactive”. Still for that read-out and setting: the value for `Cn1nccc1C(=O)NC1CCCc2c1cnn2-c1ccc(F)cc1F` (configuration not stated) was 0.184 µM (active); that for `CC(=O)Nc1ccc(Nc2c3ccccc3nc3ccccc23)cc1` was 5.8 µM (active).

Turning to `CCN1/C(=C/c2ccc3ccc(C)cc3[n+]2CC)Sc2ccccc21`, the Potency was 13 µM (active). On the same count and under the same terms, the value for `NS(=O)(=O)c1ccc(CCNC(=O)Nc2ccc(Cl)cc2)cc1` was “inactive”; that for `CC(OC(=O)c1cc2ccccc2[nH]1)C(=O)N(C)c1ccccc1` (configuration not stated) was “inactive”. For `Oc1ccc(CN2CCN(c3ncccn3)CC2)cc1`, the Potency result is “inactive”. As to `CC(=O)Nc1ccc(S(=O)(=O)Nc2nc(-c3ccc(C(C)(C)C)cc3)cs2)cc1`, the Potency entry was “inactive”. Still for that read-out and setting: under `CCC1CCCCN1Cc1c(O)ccc2c(=O)c(Oc3ccccc3Cl)c(C(F)(F)F)oc12` (configuration not stated) stands “inactive”. As for `CC(C)=C1SC(N2CCN(c3ccc(C)c(Cl)c3)CC2)=NC1=O`, the Potency result is “inactive”.

As to `Cc1ccc(C(=O)c2ccc(N3CCN(C)CC3)c([N+](=O)[O-])c2)cc1`, the Potency entry was “inactive”. On the same count and under the same terms, the value for `COc1ccccc1NC(=O)Nc1nc(CC(=O)Nc2ccccc2F)cs1` was “inactive”; that for `CCN(CC)CCCC(C)n1c2nc(=O)[nH]c(=O)c-2nc2cc(Cl)ccc21` (configuration not stated) was 20.6 µM (active); that for `Cc1nn(-c2ccc(N3CCCCC3)nn2)c(C)c1CCC(=O)NCc1ccc(F)cc1` was “inactive”. Regarding `Cc1ccc(C)c(N2CCN(Cc3nnc(-c4ccccc4)o3)CC2)c1`, the Potency result was “inactive”. Same read-out and setting: the value for `CCN(CC)S(=O)(=O)c1ccc(NC(=O)c2cccnc2Cl)c(NC(=O)c2cccnc2Cl)c1` was 20.6 µM (active); that for `Cc1ccc(C(=O)OCC(=O)N2CCCCCC2)cc1S(=O)(=O)N1CCOCC1` was “inactive”; that for `COC1C(CO)OC(n2cnc3c(=S)nc(N)[nH]c32)C1O` (configuration not stated) was “inactive”. For the compound `COc1ccc(C(F)(F)F)cc1NC(=O)c1sc2nc(-c3cccs3)ccc2c1N`, the Potency entry was “inactive”. On the same count and under the same terms, the value for `C[C@]12CCC(=O)C=C1C=CC1C2CC[C@@]2(C)C1CC[C@@]21CCC(=O)O1` (some centres not stated) was “inactive”. On the same count and under the same terms, under `CC(=O)O[C@]1(C(C)=O)CC[C@H]2[C@@H]3C=C(C)C4=CC(=O)CC[C@]4(C)[C@H]3CC[C@@]21C` stands 0.731 µM (active); under `CCCCNC(=O)CSc1nc2ccc(NC(=O)CSc3nnc(COc4ccccc4C)n3C)cc2s1`, “inactive”; under `COc1ccc(S(=O)(=O)N(C)C[C@H]2Oc3c(NC(=O)Nc4ccc5c(c4)OCO5)cccc3C(=O)N([C@H](C)CO)C[C@@H]2C)cc1`, “inactive”. Consider `COc1ccc(CNCCCNCc2ccc(OC)c(OC)c2)cc1OC`, for which the Potency result was “inactive”. Turning to `Cn1c(Cc2cccc3ccccc23)nnc1SCC(=O)N1CCN(c2cccc(Cl)c2)CC1`, the Potency was 10.3 µM (active).

With `Cc1ccc(OCc2nc(C#N)c(N3CCCC3)o2)cc1`, the Potency result was “inactive”. Still for that read-out and setting: the value for `O=C(c1ccc(Cl)c(S(=O)(=O)N2CCCCCC2)c1)N1CCN(c2ccc(O)cc2)CC1` was 23.1 µM (active); that for `CC[C@]1(C(=O)OC)[C@H]2C(=O)N(Cc3ccccc3)C(=O)[C@H]2[C@H]2CN=C(SCc3ccc(Cl)cc3)N21` was “inactive”. On to `COc1ccc(C2=NC3(CCCCC3)N(CC(=O)Nc3ccc(C(C)C)cc3)C2=O)cc1`, for which the Potency entry is “inactive”. For the compound `COc1ccc(CCC(=O)Nc2ccc(Cl)c(S(=O)(=O)N3CCOCC3)c2)cc1OC`, the Potency is 18.4 µM (active). Still for that read-out and setting: the value for `CC1Cc2ccccc2N1S(=O)(=O)c1cccc(C(=O)NCC(c2ccco2)N2CCCC2)c1` (configuration not stated) was “inactive”; that for `O=S(=O)(c1ccc2c(c1)OCCO2)N1CCN(S(=O)(=O)c2cc(F)ccc2F)CC1` was “inactive”. Still for that read-out and setting: under `CN1CCN(C2(CNC(=O)COc3ccc(C(C)(C)C)cc3)CCCCC2)CC1` stands “inactive”. Take `CCOc1ccc(/C=C(/C#N)c2nnc(N3CCOCC3)n2-c2ccccc2)cc1OC`: the Potency result is “inactive”. Still for that read-out and setting: the value for `O=C(Nc1ccc(S(=O)(=O)Nc2nccs2)cc1)c1cccc(S(=O)(=O)N2CCOCC2)c1` was “inactive”. On the same count and under the same terms, under `COc1ccc(C2Nc3ccccc3C(=O)N2Cc2ccc(CNC(=O)CO)cc2)cc1COc1ccc(NC(C)=O)cc1` (configuration not stated) stands “inactive”; under `O=C(NCc1ccccc1)c1cccc(NC(=O)N2CCSc3ncccc32)c1`, “inactive”. `CC1CC(C)(C)n2c(O)c(N=NC(N)=S)c3cccc1c32` (configuration not stated): the Potency was 14.6 µM (active). `O=C1C=CC(=O)N1c1ccc(N2CCCCC2)cc1`: the Potency was 25.9 µM (active).

`Cc1ccc(CN(C(=O)COc2ccc(Cl)cc2C)C2CCS(=O)(=O)C2)o1` (configuration not stated): the Potency result was “inactive”.

These data come from PubChem BioAssay AID504444 (National Center for Advancing Translational Sciences (NCATS), 2011).
